Values without a mark were called inactive.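 How the source made its calls: active = AUC reduced over 20% with Padj below 0.05 in at least 2 of 3 replicates; inactive = otherwise.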
Key:
Assay in all cases: growth AUC relative to DMSO control (median of replicates) (fraction); higher = more growth (less inhibition), active = hit call of the paper
Details in all cases: 20 µM; 24 h
[1] = system: Akkermansia muciniphila
Method in brief: (§1)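 Three biological replicates, each grown on a separate day, were combined as a median for every value. In each, a gut bacterial monoculture in mGAM started at OD600 0.05 and grew anaerobically at 37 °C with 20 µM compound (1% DMSO), with OD600 read hourly over 24 h. Area under the growth curve was normalised against the plate median of solvent-only wells, or against row and column medians on the industrial chemical plate, after the minimum OD was set to 0.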

[2] = system: Bacteroides caccae
Method in brief: as §1

[3] = system: Bacteroides clarus
Method in brief: as §1

[4] = system: Bacteroides dorei
Method in brief: as §1

[5] = system: Bacteroides stercoris
Method in brief: as §1

[6] = system: Bacteroides thetaiotaomicron
Method in brief: as §1

[7] = system: Bacteroides uniformis
Method in brief: as §1

[8] = system: Bifidobacterium longum subsp. longum
Method in brief: as §1

[9] = system: Clostridium difficile
Method in brief: as §1

[10] = system: Collinsella aerofaciens
Method in brief: as §1

SMILES | growth AUC [1] | growth AUC [2] | growth AUC [3] | growth AUC [4] | growth AUC [5] | growth AUC [6] | growth AUC [7] | growth AUC [8] | growth AUC [9] | growth AUC [10]
CC1COc2ccccc2N1C(=O)C(Cl)Cl (stereo not given) | 0.721 | 0.953 | 0.958 | 0.876 | 0.945 | 0.903 | 0.985 | 1.03 | 0.875 | 0.89
CCCN(CCOc1c(Cl)cc(Cl)cc1Cl)C(=O)NC=O | 1.04 | 0.938 | 0.948 | 0.947 | 1.07 | 0.94 | 0.957 | 0.968 | 1.01 | 0.995
CCOC(=O)C1=NN(c2ccc(Cl)cc2Cl)C(C)(C(=O)OCC)C1 (stereo not given) | 0.965 | 0.979 | 0.932 | 1.02 | 0.933 | 0.92 | 0.95 | 0.931 | 1.03 | 1.01
CCC([O-])=C1C(=O)CC(C(=O)[O-])CC1=O.[Ca+2] (stereo not given) | 0.965 | 1 | 0.998 | 0.996 | 1.1 | 0.958 | 1.01 | 1.03 | 1 | 0.995
CCCOC(=O)c1ccc(O)cc1 | 0.879 | 0.979 | 0.986 | 1.02 | 0.993 | 0.989 | 0.984 | 1.01 | 0.98 | 1.01
O=C(NC(=O)c1c(F)cccc1F)Nc1cc(C(F)(F)F)cc(C(F)(F)F)c1Cl | 0.695 | 0.852 | 0.867 | 0.982 | 0.849 | 0.96 | 0.96 | 0.819 | 1.02 | 1.02
CCCCCCCCCC[N+](C)(C)Cc1ccccc1.[Cl-] | 0.987 | 0.962 | 0.987 | 0.979 | 1.21 | 0.996 | 0.896 | 0.866 | 0.921 | 0.848
CCc1cccc(C)c1N(COC(C)C)C(=O)CCl | 1.07 | 1 | 1.01 | 1.03 | 0.998 | 0.993 | 1.04 | 1.02 | 0.956 | 1.03
CCNc1nc(Cl)nc(N(CC)CC)n1 | 1.06 | 0.995 | 1.01 | 0.986 | 1.01 | 0.977 | 0.951 | 1.02 | 1.02 | 1.03
CC(C)CCCCCOC(=O)C(C)Oc1ccc(Cl)cc1Cl (stereo not given) | 1.14 | 1 | 1.03 | 0.954 | 0.966 | 1.04 | 0.992 | 0.969 | 1.06 | 1.02
O.O.O=[N+]([O-])c1ccc([O-])cc1.[Na+] | 1.02 | 0.999 | 1 | 0.988 | 1.09 | 1.02 | 0.989 | 1.08 | 1.04 | 1.02
c1ccc2cc3ccccc3cc2c1 | 0.776 (active) | 0.972 | 1 | 1 | 1.01 | 0.987 | 0.999 | 0.81 | 0.997 | 0.961
S=C([S-])NCCNC(=S)[S-].S=C([S-])NCCNC(=S)[S-].[Mn+2].[Zn+2] | 0.974 | 1.02 | 1.1 | 1.06 | 1.06 | 0.975 | 1.07 | 1.03 | 0.994 | 1.03
N#Cc1c(N)nc(NC2CC2)nc1N | 0.971 | 1.03 | 0.972 | 1.02 | 0.984 | 1.01 | 0.987 | 0.899 | 1.06 | 1.05
CCOC(=O)c1cnn(C)c1S(=O)(=O)NC(=O)Nc1nc(OC)cc(OC)n1 | 1.08 | 0.999 | 1.02 | 1 | 1.15 | 0.966 | 1.03 | 1.06 | 0.982 | 1
CO/N=C(/C(=O)O)c1ccccc1CO/N=C(\C)c1cccc(C(F)(F)F)c1 | 1 | 0.913 | 0.954 | 0.981 | 1.15 | 0.795 | 0.889 | 0.927 | 0.974 | 0.936
CC(C)(c1cc(Br)c(O)c(Br)c1)c1cc(Br)c(O)c(Br)c1 | 0.904 | 0.0238 (active) | 0.0496 (active) | 0.675 (active) | 0.0125 (active) | 0.662 (active) | 0.297 (active) | 0.252 (active) | 0.0683 (active) | 0.0491 (active)
O=[N+]([O-])c1ccc(Oc2c(Cl)cc(Cl)cc2Cl)cc1 | 0.832 | 1.02 | 0.907 | 1.01 | 1.07 | 0.971 | 0.914 | 0.985 | 1.02 | 0.935
COC1CCC2(CC1)NC(=O)C(c1cc(C)ccc1C)C2O (stereo not given) | 1.08 | 0.974 | 1.04 | 1.02 | 1.14 | 0.999 | 1.02 | 1.05 | 1.01 | 1.05
O=[N+]([O-])c1ccc(O)cc1 | 1.02 | 1.01 | 0.994 | 1.01 | 1.11 | 1.02 | 1.01 | 0.96 | 1.02 | 1.05
CC(C)(C)C(=O)C(Oc1ccc(Cl)cc1)n1ccnc1 (stereo not given) | 1.07 | 0.971 | 0.987 | 0.98 | 1.04 | 0.944 | 0.984 | 1.01 | 0.962 | 0.94
Cc1cc(C)cc(O)c1 | 0.865 | 1.04 | 0.983 | 1.01 | 1 | 1.01 | 1 | 0.906 | 1.03 | 1.02
NC(=O)C1CO1 (stereo not given) | 0.657 (active) | 0.982 | 0.971 | 0.864 | 0.586 (active) | 0.972 | 0.912 | 0.929 | 1.01 | 0.933
Cc1[nH]oc(=O)c1N=Nc1ccccc1Cl | 0.935 | 0.996 | 0.95 | 0.951 | 0.828 | 1.01 | 1.02 | 1.04 | 0.964 | 0.961
Clc1ccc(CSc2ccc(Cl)cc2)cc1 | 0.977 | 1.02 | 0.99 | 0.956 | 0.969 | 1.03 | 0.998 | 1.02 | 1.04 | 0.984
CCc1cccc(C)c1N(C(=O)C(=O)O)[C@@H](C)C(=O)O | 1.17 | 0.993 | 1.02 | 0.963 | 1.06 | 0.999 | 0.999 | 0.908 | 0.903 | 0.986
CN(C(=O)NC(C)(C)c1ccccc1)c1ccccc1 | 0.911 | 1.04 | 0.999 | 0.988 | 0.824 | 1.01 | 1.03 | 0.916 | 1.04 | 0.969
CCOC(=O)[C@@H](C)Oc1ccc(Oc2cnc3cc(Cl)ccc3n2)cc1 | 0.987 | 0.9 | 0.965 | 0.967 | 0.996 | 0.998 | 0.947 | 1.01 | 1.01 | 1.01
